{
  "source": "the OligoGym collection",
  "data": [
    {"molecular_target": "DOCK1", "assay": "pooled miR-30 sensor sort-seq; sequence = guide strand", "details": "shRNA", "values": [
      {"sequence": "TTGTACTGTTCGTCTCCTCTGC", "sensor-assay potency score (higher = more potent)": 0.121},
      {"sequence": "TTAACAGTCTCAAACCAGCGTG", "sensor-assay potency score (higher = more potent)": -0.984},
      {"sequence": "TATCTTGTGTTGACCAAGGTTG", "sensor-assay potency score (higher = more potent)": -0.193},
      {"sequence": "TATCATTTCGAACATCACCAGG", "sensor-assay potency score (higher = more potent)": -1.26},
      {"sequence": "TTCGTAACGTGTAACCTCGGTA", "sensor-assay potency score (higher = more potent)": -0.19},
      {"sequence": "TTCACATCGTTGACGATCGTTG", "sensor-assay potency score (higher = more potent)": -0.549},
      {"sequence": "AACACTTTTGTCAACTTCGTGT", "sensor-assay potency score (higher = more potent)": 0.131}
    ]},
    {"molecular_target": "DOK4", "assay": "pooled miR-30 sensor sort-seq; sequence = guide strand", "details": "shRNA", "values": [
      {"sequence": "TTCCCCAGCATCACACATCCGG", "sensor-assay potency score (higher = more potent)": -0.865},
      {"sequence": "TTCTCCCAGACTGATGTCGTTG", "sensor-assay potency score (higher = more potent)": -1.27},
      {"sequence": "ATAGTGTCTTGTACCACTCCTC", "sensor-assay potency score (higher = more potent)": -0.442},
      {"sequence": "TTCTTCTCCATTTCCAGCAGGA", "sensor-assay potency score (higher = more potent)": 0.267},
      {"sequence": "TAGCAGGATGAATCTGTTGAGG", "sensor-assay potency score (higher = more potent)": -1.03},
      {"sequence": "TCTAGCTCTGAGTCGCAGGTGA", "sensor-assay potency score (higher = more potent)": -0.0163},
      {"sequence": "TTGAGGAGGTCTGTTTCCGAGC", "sensor-assay potency score (higher = more potent)": -1.09},
      {"sequence": "TTTAGCAGGATGAATCTGTTGA", "sensor-assay potency score (higher = more potent)": 0.432},
      {"sequence": "TAGCTCTGAGTCGCAGGTGAAG", "sensor-assay potency score (higher = more potent)": -1.6},
      {"sequence": "TAGTGTCTTGTACCACTCCTCT", "sensor-assay potency score (higher = more potent)": -0.903},
      {"sequence": "TTGCTGATCTCAGTCACCTTGG", "sensor-assay potency score (higher = more potent)": -0.109},
      {"sequence": "TCTGAGTCGCAGGTGAAGGTAC", "sensor-assay potency score (higher = more potent)": -0.935}
    ]},
    {"molecular_target": "DPEP3", "assay": "pooled miR-30 sensor sort-seq; sequence = guide strand", "details": "shRNA", "values": [
      {"sequence": "TTCCACTTGTCTGAAGACCCGC", "sensor-assay potency score (higher = more potent)": -0.394},
      {"sequence": "TGAAGCTCTTCCTCGCTCCAGC", "sensor-assay potency score (higher = more potent)": -0.659},
      {"sequence": "ATGTGGTGTCTGAACTTGGTGG", "sensor-assay potency score (higher = more potent)": -0.807},
      {"sequence": "TTGGTGGAACTCTCTGCCCATG", "sensor-assay potency score (higher = more potent)": -1.6},
      {"sequence": "AAGCACATTCTTGTAACGCTGT", "sensor-assay potency score (higher = more potent)": 0.352},
      {"sequence": "AAATTGTCACACACAGCTCTGG", "sensor-assay potency score (higher = more potent)": -0.275},
      {"sequence": "TACATGTGGTGTCTGAACTTGG", "sensor-assay potency score (higher = more potent)": -0.261},
      {"sequence": "ATTTCGCAGGTTAACATCCTGA", "sensor-assay potency score (higher = more potent)": -0.609},
      {"sequence": "TTGTCTGAAGACCCGCAGCAGG", "sensor-assay potency score (higher = more potent)": -1.57},
      {"sequence": "TGAACTTGGTGGAACTCTCTGC", "sensor-assay potency score (higher = more potent)": 0.129},
      {"sequence": "TCAACAAATTGTCACACACAGC", "sensor-assay potency score (higher = more potent)": -1.21},
      {"sequence": "TTTGAGAGCTGTTCAGACCTTC", "sensor-assay potency score (higher = more potent)": 0.484},
      {"sequence": "ATTCTTGTAACGCTGTCTCAGG", "sensor-assay potency score (higher = more potent)": -0.648}
    ]},
    {"molecular_target": "DPM2", "assay": "pooled miR-30 sensor sort-seq; sequence = guide strand", "details": "shRNA", "values": [
      {"sequence": "TTCAGCATCACATAGGAGATGA", "sensor-assay potency score (higher = more potent)": -0.473},
      {"sequence": "TTGGTCTTCAGCATCACATAGG", "sensor-assay potency score (higher = more potent)": -0.278},
      {"sequence": "TAGGTGAAGATGATCAGGCTAA", "sensor-assay potency score (higher = more potent)": 0.29},
      {"sequence": "TCTTGGTCTTCAGCATCACATA", "sensor-assay potency score (higher = more potent)": -1.79},
      {"sequence": "TTGTGGATGACATGCTGACTGT", "sensor-assay potency score (higher = more potent)": -1.33},
      {"sequence": "ATGAACAGTCCCACAAACAGGA", "sensor-assay potency score (higher = more potent)": -0.342},
      {"sequence": "TCCCACAAACAGGAGCAGCAGG", "sensor-assay potency score (higher = more potent)": -1.71},
      {"sequence": "ATACTTGTGGATGACATGCTGA", "sensor-assay potency score (higher = more potent)": -0.113}
    ]}
  ]
}
